Results taken from PubChem BioAssay (NCATS).
Records with an inconclusive call do not appear. The source made the active and inactive calls. Unless noted, calls follow the shape of the dose curve; as a rule, active = well fitted curve in the direction sought with a large enough effect; inconclusive = small, poorly fitted or top-dose-only effect, or another doubt; inactive = no such curve, though single readings can be large; an effect the other way counts as inactive or inconclusive.

Key:
[1] = biological target: Ubiquitin carboxyl-terminal hydrolase 2 (Homo sapiens) (UniProt O75604); experiment: qHTS Validation Assay for Inhibitors of Ubiquitin-specific Protease USP2a Using CHOP2 as the Reporter (AID 463106)
Summary of the method: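 USP2 core (10nM final) was preincubated with compound for 30min at RT in 20mM Tris-HCl pH 8.0, 2mM CaCl2, 2mM beta-mercaptoethanol, 0.05% CHAPS. Ub-CHOP2 and reporter substrate (25nM each) were added, and fluorescence (Ex 485/Em 531nm) was read after 60min.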

[2] = biological target: DNA polymerase III PolC-type (Bacillus subtilis (strain 168)) (UniProt P13267); experiment: qHTS Validation Assay for the Inhibitors of DNA Replication in Gram-Positive Bacteria (AID 485295);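 also: PicoGreen fluorescence of double-stranded DNA made on primed circular M13 template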
Summary of the method: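 Reconstituted B. subtilis holoenzyme (Pol III, beta clamp, SSB, primase) was preincubated with compound at room temperature, then given single-stranded circular M13Gori plus dNTPs and NTPs. EDTA-containing PicoGreen stopped the reaction, and dsDNA product was read by fluorescence.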

[3] = biological target: Tumor susceptibility gene 101 protein (Homo sapiens) (UniProt Q99816); experiment: qHTS Validation Assay for Iinhibitors of HIV-1 Budding by Blocking the Interaction of PTAP/TSG101 (AID 485342; calls by dose curve)
Summary of the method: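 Tsg101 binding domain (10 uM final) in pH 7.5 HEPES/NaCl/Tween 20/EDTA/TCEP buffer was mixed with pin-transferred compounds, then FITC-labeled PTAP peptide (50 nM final) was added; after 20 min at r.t., fluorescence polarization was read.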

[4] = qHTS Validation Assay to Find Inhibitors of Chronic Active B-Cell Receptor Signaling (AID 485345; active = well fitted curve in the direction sought with a large enough effect in the main read-out, with a control signal flat, not every such curve was filed as active)
Summary of the method: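 TMD8 ABC-DLBCL cells with dox-inducible green luciferase–IκBα fusion and red native luciferase; compounds 46 uM–3 nM, 4 h at 37C with doxycycline in 0.5% FBS IMDM. Green/red ratio normalized to basal and 10 uM MG-132.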

[5] = biological target: Beta-2 adrenergic receptor (Homo sapiens) (UniProt P07550); experiment: qHTS validation assay of beta-arrestin-biased ligands of beta2-adrenergic receptor (AID 485366)
Summary of the method: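 Luminescence from a tTA-responsive luciferase, induced when recombinant beta-arrestin is recruited to recombinant beta2-AR, served as the agonism signal. Cells were exposed to compound for 18 hr at 37 degrees C; titrations spanned up to 46 microM.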

[6] = biological target: ATP-dependent 6-phosphofructokinase (Trypanosoma brucei brucei) (UniProt O15648); experiment: qHTS Validation Assay to Find Inhibitors of T. brucei phosphofructokinase (AID 485368); conditions: T. brucei PFK enzyme assay, qHTS 7-point titration; at 57.5 µM (top of the series)
Summary of the method: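 Activity was normalized between 1x (1.25 nM) PFK wells as no inhibition and enzyme-free wells as full inhibition, from luminescence after ADP-Glo detection of ADP made from 0.5 mM F6P and 0.1 mM ATP over 45 min.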

[7] = Quantitative high throughput screen for delayed death inhibitors of the malarial parasite plastid, 96 hour incubation (AID 488745);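 also: luciferase-expressing P. falciparum in erythrocytes at 2% hematocrit and 0.1% parasitemia; nearly all actives have a fitted effect of over 70% in size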
Summary of the method: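 Growth of reporter-bearing P. falciparum in red cells is measured after 96 h with compound, covering two erythrocytic cycles. Luminescence from the integrated luciferase serves as the growth signal.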

[8] = biological target: Thioredoxin reductase 1, cytoplasmic (Rattus norvegicus) (UniProt O89049); experiment: qHTS Assay for Substrates of Mammalian Selenoprotein Thioredoxin Reductase 1 (TrxR1) (AID 488772);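 also: NADPH fluorescence in the first read after selenite addition and not the 8 min delta; a drop in NADPH fluorescence below the no-compound background marks a TrxR1 substrate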
Summary of the method: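 Quantitative HTS in Tris-HCl buffer at pH 7.5 with EDTA and Tween-20, using rat TrxR1, 400 uM NADPH and 400 uM selenite (final). A fall in initial NADPH fluorescence relative to background marked substrate behaviour.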

[9] = biological target: Thioredoxin reductase 1, cytoplasmic (Rattus norvegicus) (UniProt O89049); experiment: qHTS Assay for Inhibitors of Mammalian Selenoprotein Thioredoxin Reductase 1 (TrxR1) (AID 488773);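 also: drop in NADPH fluorescence over an 8 min run after selenite addition; nearly all actives have a fitted effect of over 40% in size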
Summary of the method: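 Steps: enzyme (90 nM) plus NADPH (400 uM final), 5 min at ~22 deg C; compound added, 15 min; selenite (400 uM final) added; fluorescence followed for 8 min. Concentration-response curves derived from the normalized delta values.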

[10] = biological target: Flap endonuclease 1 (Homo sapiens) (UniProt P39748); experiment: qHTS Validation Assay for the Inhibitors of Human Flap endonuclease 1 (FEN1) (AID 488816)
Summary of the method: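 FEN1, dispensed as a 10 nM reagent, was preincubated with pin-transferred compounds for 15 min at room temperature before substrate was added (50 nM final). Plates were read at 0 and 15 min, and a four-parameter Hill equation was fitted to the concentration-response data.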

[11] = biological target: Chromobox protein homolog 1 (Homo sapiens) (UniProt P83916); experiment: qHTS Validation Assay for Inhibitors of HP1-beta Chromodomain Interactions with Methylated Histone Tails (AID 488953);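 also: loss of AlphaScreen luminescence from HP1-beta binding biotinylated H3K9me3 peptide; nearly all actives have a fitted effect of over 50% in size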
Summary of the method: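 Measured as loss of AlphaScreen luminescence from streptavidin donor and nickel acceptor beads (10 ug/mL final) bridging HP1-beta and biotin-H3(1-18)K9me3, each 50 nM. Compounds met the preassembled complex for 30 min at RT.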

[12] = biological target: Methanococcus maripaludis chaperonin (MmCpn) (UniProt Q6LX38); experiment: High-Throughput Screening for Modulators of Cytosolic Chaperonin Activity: MmCpn Primary Screen (AID 488978);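 also: 50 nM MmCpn enzyme hydrolysing 30 µM ATP at 37 °C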
Summary of the method: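 MmCpn (50 nM final) was preincubated with compound 5 min at RT, then 30 uM ATP (final) was added and the reaction ran 10 min at 37C. ADP produced was detected by Transcreener HTRF (ex 320 nm; em 590/665 nm).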

[13] = biological target: D(1A) dopamine receptor (Homo sapiens) (UniProt P21728); experiment: HTS Assay for Allosteric Agonists of the Human D1 Dopamine Receptor: Primary Screen for Agonists (AID 488981)
Summary of the method: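 Tetracycline-induced HEK293 T-REx cells force-coupled to calcium signalling were incubated overnight at 30 C and dye-loaded at room temperature. Calcium flux over 180 s after compound addition flagged agonists; a further 180 s read after EC20 dopamine flagged potentiators.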

[14] = biological target: D(1A) dopamine receptor (Homo sapiens) (UniProt P21728); experiment: HTS Assay for Allosteric Agonists of the Human D1 Dopamine Receptor: Primary Screen for Antagonists (AID 488983);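 also: calcium flux response to an EC80 dopamine challenge measured with no-wash dye; nearly all actives have a fitted effect of over 65% in size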
Summary of the method: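 Screening of inducible HEK293 T-REx D1 cells: compound first, EC80 dopamine 180 s later, each phase read kinetically for calcium over 180 s.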

[15] = Validation screen for small molecules that induce genotoxicity in human embryonic kidney (HEK293T) cells expressing luciferase-tagged ELG1 (AID 493106)
Summary of the method: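 Reporter-gene quantitative HTS in HEK293T cells carrying luciferase-tagged ELG1, whose level climbs under genotoxic stress. Compound exposure lasts 16 hr at 37 °C before luciferase detection.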

[16] = biological target: ATPase family AAA domain-containing protein 5 (Homo sapiens) (UniProt Q96QE3); experiment: Validation screen for small molecules that inhibit ELG1-dependent DNA repair in human embryonic kidney (HEK293T) cells expressing luciferase-tagged ELG1 (AID 493107);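 also: cells co-treated with the DNA-damaging agent 5-fluorouridine alongside compound; inhibitors lower the ELG1-luciferase luminescence signal; nearly all actives have a fitted effect of over 70% in size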
Summary of the method: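 Quantitative HTS in HEK293T cells carrying luciferase-tagged ELG1, stimulated with 5-fluorouridine alongside compound for 16 hr. Loss of luciferase signal marks inhibition of ELG1 response.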

[17] = qHTS for Inhibitors of Cell Surface uPA Generation: Validation Assay (AID 493164);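 also: RAW 264.7 macrophage cells exposed to compound for 18 h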
Summary of the method: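 RAW 264.7, 4000 cells/well, o/n plating; cpd 7-pt 1:5 dilution 2.45 nM–38.3 uM final; 18 h, 37 C/5% CO2; ATP-Lite, 5 s luminescence exposure.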

[18] = biological target: Peptidyl-prolyl cis-trans isomerase NIMA-interacting 1 (Homo sapiens) (UniProt Q13526); experiment: qHTS Validation Assay to Find Inhibitors of Pin1 (AID 504536; active = well fitted inhibition curve with a large enough effect in the polarisation, with a control signal flat, not every such curve was filed as active; the % refers to the polarisation)
Summary of the method: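 Fluorescence polarization competition: compounds (titration) displace HiFluor-488-labeled Pin1-1b peptide from Pin1 (0.3 uM final) in pH 7.5 HEPES buffer with DTT, 10 min at room temperature; %Activity normalized to no-enzyme wells, curves fitted.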

[19] = biological target: Phosphoglycerate kinase, glycosomal (Trypanosoma brucei brucei) (UniProt P07378); experiment: qHTS Validation Assay to Find Inhibitors of Phosphoglycerate Kinase (AID 504547)
Summary of the method: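 Substrate/PGK mix plus compound; reaction started with GAPDH (100nM final) to form 1,3-BPG; 60 min RT; Kinase-Glo Plus 10 min; luminescence. TEA 100mM pH 7.6, MgCl2 5mM, Tween-20 0.01%.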

[20] = biological target: phosphoglycerate mutase (Leishmania major) (UniProt Q4Q090); experiment: qHTS Validation Assay to Find Inhibitors of Phosphoglycerate Mutase (AID 504548);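 also: end-point luminescence from Kinase-GloPlus after the PGAM reaction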
Summary of the method: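 Inhibition of L. major PGAM was assessed by Kinase-GloPlus luminescence following a 45-minute room-temperature reaction with enzyme at 1.25nM final.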

Measured: Potency

D(1A) dopamine receptor (Homo sapiens), sequence (P21728 whole entry, looked up): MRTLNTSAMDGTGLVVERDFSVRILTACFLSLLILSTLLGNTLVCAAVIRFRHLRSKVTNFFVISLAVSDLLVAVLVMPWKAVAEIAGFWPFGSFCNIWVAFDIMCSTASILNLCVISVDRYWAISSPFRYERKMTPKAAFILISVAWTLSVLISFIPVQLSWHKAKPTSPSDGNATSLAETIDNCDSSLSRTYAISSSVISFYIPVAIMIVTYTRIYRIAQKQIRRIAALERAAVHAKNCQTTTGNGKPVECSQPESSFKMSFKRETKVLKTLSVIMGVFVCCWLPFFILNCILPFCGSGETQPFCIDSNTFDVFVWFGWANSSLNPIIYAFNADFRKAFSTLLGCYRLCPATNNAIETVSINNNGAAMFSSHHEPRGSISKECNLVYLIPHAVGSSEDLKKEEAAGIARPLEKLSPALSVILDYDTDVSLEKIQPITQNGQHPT
Thioredoxin reductase 1, cytoplasmic (Rattus norvegicus), sequence (O89049 whole entry, looked up): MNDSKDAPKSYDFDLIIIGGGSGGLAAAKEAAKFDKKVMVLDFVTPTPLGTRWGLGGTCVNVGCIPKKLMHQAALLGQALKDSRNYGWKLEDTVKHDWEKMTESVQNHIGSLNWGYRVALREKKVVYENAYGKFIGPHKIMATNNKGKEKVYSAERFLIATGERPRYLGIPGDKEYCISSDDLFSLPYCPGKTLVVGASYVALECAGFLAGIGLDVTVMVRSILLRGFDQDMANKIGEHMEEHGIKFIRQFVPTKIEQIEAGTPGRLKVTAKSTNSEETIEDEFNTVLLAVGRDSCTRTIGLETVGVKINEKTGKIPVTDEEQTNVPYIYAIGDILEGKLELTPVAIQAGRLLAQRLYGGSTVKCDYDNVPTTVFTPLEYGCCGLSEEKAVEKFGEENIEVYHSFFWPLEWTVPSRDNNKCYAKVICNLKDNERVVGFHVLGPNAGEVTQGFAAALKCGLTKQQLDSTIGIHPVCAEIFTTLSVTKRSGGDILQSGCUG
ATP-dependent 6-phosphofructokinase (Trypanosoma brucei brucei), sequence (O15648 whole entry, looked up): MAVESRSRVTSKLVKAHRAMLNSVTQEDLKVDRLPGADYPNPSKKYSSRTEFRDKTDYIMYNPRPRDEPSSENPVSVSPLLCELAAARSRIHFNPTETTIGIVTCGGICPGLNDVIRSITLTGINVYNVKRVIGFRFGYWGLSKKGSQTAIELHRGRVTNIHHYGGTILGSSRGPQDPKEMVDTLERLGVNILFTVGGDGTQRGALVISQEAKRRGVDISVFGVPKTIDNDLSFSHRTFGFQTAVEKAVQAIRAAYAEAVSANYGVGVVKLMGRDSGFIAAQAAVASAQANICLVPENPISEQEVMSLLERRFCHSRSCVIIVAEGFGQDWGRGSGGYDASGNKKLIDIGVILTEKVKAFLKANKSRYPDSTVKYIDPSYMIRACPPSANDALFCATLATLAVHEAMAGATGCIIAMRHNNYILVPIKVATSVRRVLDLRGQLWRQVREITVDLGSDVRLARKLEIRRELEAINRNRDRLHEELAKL
Beta-2 adrenergic receptor (Homo sapiens), sequence (P07550 whole entry, looked up): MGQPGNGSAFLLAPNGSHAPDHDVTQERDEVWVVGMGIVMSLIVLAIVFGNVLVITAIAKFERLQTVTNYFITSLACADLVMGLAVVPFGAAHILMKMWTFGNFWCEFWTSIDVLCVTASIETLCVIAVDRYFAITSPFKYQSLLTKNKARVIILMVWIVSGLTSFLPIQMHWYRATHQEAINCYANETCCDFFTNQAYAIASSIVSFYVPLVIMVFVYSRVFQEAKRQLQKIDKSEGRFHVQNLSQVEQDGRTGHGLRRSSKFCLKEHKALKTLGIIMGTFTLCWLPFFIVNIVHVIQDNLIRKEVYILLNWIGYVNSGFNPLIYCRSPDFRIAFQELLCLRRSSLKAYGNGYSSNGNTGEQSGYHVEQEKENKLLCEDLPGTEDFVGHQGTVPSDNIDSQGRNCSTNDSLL
Tumor susceptibility gene 101 protein (Homo sapiens), sequence (Q99816 whole entry, looked up, the tested form may be a part): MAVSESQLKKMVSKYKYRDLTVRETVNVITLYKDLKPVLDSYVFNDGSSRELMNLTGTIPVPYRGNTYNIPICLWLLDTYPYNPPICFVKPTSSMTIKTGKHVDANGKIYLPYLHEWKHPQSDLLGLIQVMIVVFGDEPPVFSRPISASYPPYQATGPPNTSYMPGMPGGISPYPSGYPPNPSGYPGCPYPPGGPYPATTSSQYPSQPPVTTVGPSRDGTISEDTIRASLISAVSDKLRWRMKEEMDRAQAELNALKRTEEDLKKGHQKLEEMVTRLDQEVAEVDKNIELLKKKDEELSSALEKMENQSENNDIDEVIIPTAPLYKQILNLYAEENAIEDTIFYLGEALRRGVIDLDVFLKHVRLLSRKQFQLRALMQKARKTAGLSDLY
Ubiquitin carboxyl-terminal hydrolase 2 (Homo sapiens), sequence (O75604 whole entry, looked up): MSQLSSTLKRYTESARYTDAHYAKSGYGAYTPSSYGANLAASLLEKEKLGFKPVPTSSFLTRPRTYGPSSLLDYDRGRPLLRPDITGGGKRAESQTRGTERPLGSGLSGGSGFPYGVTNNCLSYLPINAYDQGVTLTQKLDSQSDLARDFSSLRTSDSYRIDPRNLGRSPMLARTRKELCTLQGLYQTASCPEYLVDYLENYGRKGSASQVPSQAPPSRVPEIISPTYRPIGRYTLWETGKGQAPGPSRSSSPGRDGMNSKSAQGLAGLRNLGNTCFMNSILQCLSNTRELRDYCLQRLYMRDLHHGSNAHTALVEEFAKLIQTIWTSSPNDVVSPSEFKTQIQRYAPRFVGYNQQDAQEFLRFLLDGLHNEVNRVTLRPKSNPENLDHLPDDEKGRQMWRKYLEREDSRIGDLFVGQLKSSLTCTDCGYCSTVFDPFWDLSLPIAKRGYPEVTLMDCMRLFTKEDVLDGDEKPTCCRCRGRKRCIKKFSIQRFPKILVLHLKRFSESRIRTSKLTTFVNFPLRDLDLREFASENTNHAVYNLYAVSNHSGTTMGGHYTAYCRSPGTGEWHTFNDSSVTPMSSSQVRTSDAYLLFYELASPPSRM
Chromobox protein homolog 1 (Homo sapiens), sequence (P83916 whole entry, looked up): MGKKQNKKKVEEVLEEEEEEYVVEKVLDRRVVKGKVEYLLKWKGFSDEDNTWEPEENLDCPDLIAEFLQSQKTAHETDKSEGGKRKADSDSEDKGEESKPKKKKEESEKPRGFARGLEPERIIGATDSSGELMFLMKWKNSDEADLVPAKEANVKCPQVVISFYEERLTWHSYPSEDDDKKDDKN
DNA polymerase III PolC-type (Bacillus subtilis (strain 168)), sequence (P13267 whole entry, looked up): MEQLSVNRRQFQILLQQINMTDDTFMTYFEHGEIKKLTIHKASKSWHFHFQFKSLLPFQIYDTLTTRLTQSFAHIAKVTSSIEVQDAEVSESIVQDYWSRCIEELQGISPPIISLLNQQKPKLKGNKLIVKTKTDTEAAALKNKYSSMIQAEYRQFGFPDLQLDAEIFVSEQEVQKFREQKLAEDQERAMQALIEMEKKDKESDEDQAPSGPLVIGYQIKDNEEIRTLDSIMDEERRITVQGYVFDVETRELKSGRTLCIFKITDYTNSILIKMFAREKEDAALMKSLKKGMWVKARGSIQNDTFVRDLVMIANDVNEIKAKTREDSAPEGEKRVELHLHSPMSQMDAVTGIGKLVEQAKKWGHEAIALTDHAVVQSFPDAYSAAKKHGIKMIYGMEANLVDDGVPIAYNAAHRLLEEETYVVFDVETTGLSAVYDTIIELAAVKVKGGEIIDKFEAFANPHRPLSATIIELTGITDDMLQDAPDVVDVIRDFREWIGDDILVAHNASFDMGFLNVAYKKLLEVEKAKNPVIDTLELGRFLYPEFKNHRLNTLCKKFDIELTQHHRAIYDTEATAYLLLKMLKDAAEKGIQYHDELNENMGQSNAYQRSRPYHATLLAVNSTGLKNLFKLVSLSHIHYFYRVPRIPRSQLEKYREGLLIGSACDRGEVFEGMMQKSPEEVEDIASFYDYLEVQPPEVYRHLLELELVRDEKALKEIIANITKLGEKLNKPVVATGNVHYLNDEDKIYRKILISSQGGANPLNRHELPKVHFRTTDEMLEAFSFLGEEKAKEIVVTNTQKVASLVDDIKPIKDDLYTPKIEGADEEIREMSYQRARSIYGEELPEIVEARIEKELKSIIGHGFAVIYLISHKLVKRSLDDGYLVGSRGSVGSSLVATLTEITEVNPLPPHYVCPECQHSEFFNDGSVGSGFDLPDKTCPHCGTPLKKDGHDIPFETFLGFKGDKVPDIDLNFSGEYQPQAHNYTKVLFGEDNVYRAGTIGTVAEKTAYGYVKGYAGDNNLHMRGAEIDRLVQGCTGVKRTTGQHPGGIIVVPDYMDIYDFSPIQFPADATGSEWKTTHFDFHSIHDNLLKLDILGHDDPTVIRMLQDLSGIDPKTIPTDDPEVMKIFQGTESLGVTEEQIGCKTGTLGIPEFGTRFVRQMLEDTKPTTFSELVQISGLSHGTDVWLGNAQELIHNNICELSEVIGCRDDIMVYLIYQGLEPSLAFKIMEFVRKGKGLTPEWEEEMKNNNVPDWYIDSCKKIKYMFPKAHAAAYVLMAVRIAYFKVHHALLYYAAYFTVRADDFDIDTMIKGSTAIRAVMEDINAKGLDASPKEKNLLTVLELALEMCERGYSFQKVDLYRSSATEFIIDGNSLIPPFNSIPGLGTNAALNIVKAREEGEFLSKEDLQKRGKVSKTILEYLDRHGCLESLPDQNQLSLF
Phosphoglycerate kinase, glycosomal (Trypanosoma brucei brucei), sequence (P07378 whole entry, looked up): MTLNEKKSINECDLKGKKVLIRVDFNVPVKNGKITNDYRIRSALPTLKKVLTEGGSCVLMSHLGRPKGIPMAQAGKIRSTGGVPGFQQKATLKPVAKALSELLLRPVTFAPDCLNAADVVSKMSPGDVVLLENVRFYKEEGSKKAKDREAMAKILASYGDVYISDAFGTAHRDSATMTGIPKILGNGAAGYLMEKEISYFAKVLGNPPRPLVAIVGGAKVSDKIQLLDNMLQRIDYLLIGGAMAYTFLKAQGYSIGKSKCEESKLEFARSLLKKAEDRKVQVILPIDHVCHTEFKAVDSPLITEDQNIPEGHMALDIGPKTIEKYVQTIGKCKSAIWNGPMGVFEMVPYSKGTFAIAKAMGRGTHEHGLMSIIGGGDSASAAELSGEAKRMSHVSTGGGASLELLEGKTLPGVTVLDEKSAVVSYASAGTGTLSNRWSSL

C[C@H]1C2Cc3ccc(O)cc3[C@]1(C)CCN2CC1CC1
inactive: all assays above

C#CCN(C)C(C)Cc1ccccc1 (stereo not given)
inactive: [7]

CC12CCC3C(CCC4=C(O)C(=O)CCC43C)C1CCC2=O (stereo not given)
not listed: [7]
inactive: all other assays above
